# Laboratory results from PubChem BioAssay AID743365 (National Center for Advancing Translational Sciences (NCATS), 2014).
# Test: qHTS profiling of inhibitors of Plasmodium falciparum (DD2) proliferation (acoustic dispense)
# Settings: P. falciparum Dd2 in erythrocytes, SYBR Green DNA, 72 h; at 49.8 µM (top of the series) unless noted
# Text: Plasmodium falciparum is a virulent malarial parasite that kills 1-2 million people worldwide each year. Transmitted by mosquitoes, the sporozoite form of the parasite enters the blood stream to infect hepatocytes, where they become merozoites that infect red blood cells (erythrocytes). Within erythrocytes, merozoites begin a […] cycle of growth and division, after which the parasite is released to infect new red blood cells. Gametocytes, which form within erythrocytes as well, circulate in the bloodstream and are ingested by the mosquito, thereby completing the life cycle. To profile malarial isolates for differential chemical responses and to identify inhibitors of malarial growth, an assay that measures P. falciparum growth and replication within erythrocytes was employed. This assay uses a DNA binding fluorescent dye (SYBR Green) to detect parasite DNA following cell lysis. Because mature erythrocytes lack DNA, only Plasmodium-derived DNA is detected.
# The SYBR Green viability assay was adapted from a method described previously (Plouffe et al., 2008). For screening 3 ul culture medium was dispensed into 1536 well black clear bottom plates (Aurora Biotechnologies) using a Multidrop Combi (Thermo Fisher Scientific Inc.), 23 nL of compounds in DMSO were added by an acoustic dispenser (EDC Biosystems), and 5 ul of erythrocytes infected with P. falciparum (0.3% parasitemia, 2.5% hematocrit final concentration) were added. The plates were incubated at 37 C in a humidified incubator in 5% CO2 for 72 h, and 2 ul lysis buffer (20 mM Tris HCl, 10 mM EDTA, 0.16% saponin, 1.6% triton X, 10X SYBR Green I supplied as 10,000X […] by Invitrogen) was added to each well. The plates were mixed for 25 sec with gentle shaking and incubated overnight at room temperature in the dark. The following morning, fluorescence intensity at 485(14) nm excitation and 535(25) nm emission wavelengths was measured on an EnVision (Perkin Elmer) plate reader. Plate reads were normalized relative to the control inhibitor (0.29 uM artemisinin) and vehicle (DMSO) wells present on each plate and then corrected by an algorithm using vehicle-only control plates at the beginning and end of the compound plate stack.
row,Structure (SMILES),"parasite growth, lower = inhibition"
1,COC(=O)[C@@]1(OC)C[C@@H]2O[C@@]1(C)n1c3ccccc3c3c4c(c5c6ccccc6n2c5c31)C(=O)N(C)C4,13.1% [at 16.5 µM]
2,CC1=C(O)C(=O)C=C2C1=CC=C1[C@@]2(C)CC[C@@]2(C)[C@@H]3C[C@](C)(C(=O)O)CC[C@]3(C)CC[C@]12C,3.33%
3,COC1=CC(C)=C[C@@H](C)[C@@H](O)[C@@H](C)CC(C)=CC=C[C@H](OC)[C@H]([C@@H](C)[C@@H](O)[C@H](C)[C@@]2(O)C[C@@H](O)[C@H](C)[C@@H](C(C)C)O2)OC1=O,0.538%
4,CC(=O)N(O)CCCP(=O)(O)O,4.17%
5,CC=C1C2C=C(C)CC1(N)c1ccc(=O)[nH]c1C2 (configuration not stated),97.1%
6,CC=C(C)C(=O)N[C@@H](c1ccccc1)[C@@H](O)C(=O)O[C@H]1C[C@@]2(O)[C@@H](OC(=O)c3ccccc3)[C@@H]3[C@]4(OC(C)=O)CO[C@@H]4C[C@H](O)[C@@]3(C)C(=O)[C@H](OC(C)=O)C(=C1C)C2(C)C,4.37%
7,CC(=Cc1csc(C)n1)[C@@H]1C[C@H]2O[C@@H]2CCC[C@H](C)[C@@H](O)[C@@H](C)C(=O)C(C)(C)[C@@H](O)CC(=O)O1,3%
8,CC(C)(N)CNC(=O)CC1CCC2(CC1)OOC1(O2)C2CC3CC(C2)CC1C3 (configuration not stated),-0.141%
9,CN1C(=O)C[C@H](C(=O)N[C@@H](Cc2cnc[nH]2)C(=O)N2CCC[C@@H]2C(N)=O)NC1=O,82%
10,C[C@]12O[C@H](C[C@@]1(O)C(=O)O)n1c3ccccc3c3c4c(c5c6ccccc6n2c5c31)CNC4=O,5.95% [at 4.15 µM]
11,CC(=O)Nc1nnc(S(N)(=O)=O)s1,91%
12,O=c1[nH]c2ccc(Cl)cc2c(N[C@@H]2CN3CCC2CC3)c1-c1nc2ccccc2[nH]1,0.0567%
13,OB1OCc2cc(F)ccc21,88.5%
14,O=C(C[C@@H]1NCCC[C@@H]1O)Cn1cnc2ccccc2c1=O,-0.505%
15,C[C@@H]1C[C@@H]([C@H](O)CC2CC(=O)NC(=O)C2)C(=O)[C@@H](C)C1,0.0707%
16,CO[C@H]1CCC(O[C@H]2C[C@H]([C@]3(C)CC[C@]4(C[C@H](O)[C@@H](C)[C@@H]([C@@H](C)C=C(C)C(=O)[C@H](C)C[C@H](C)C(=O)O)O4)O3)O[C@]3(O[C@@H]([C@H]4O[C@@](O)(CO)[C@H](C)C[C@H]4C)C[C@H]3C)[C@H]2C)O[C@H]1C (some centres not stated),104%
17,C[C@H]1CCCC=CC2C[C@H](O)C[C@@H]2[C@H](O)C=CC(=O)O1 (some centres not stated),-0.172%
